Values joined by “and” are separate entries in the source; they are usually repeats but may differ in a detail not shown here. Equal values may be shown once. Screen size: about 5,500 compounds; about 2,000 (36%) were called active. Not shown: some 18% with an inconclusive outcome. No stated cut-off is given here; in the data, active means normalized growth mostly below about 0.91 (no sharp cut-off); inconclusive means no clear call, values can overlap the other calls; inactive means mostly above about 0.92. The list shows a part of the results.
Assay: chemical genetic growth profiling, strain panel (AID 1159580);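 further: tested at 20 µM; growth read once vehicle control cultures reached saturation at 30 °C; 1 = growth at the plate median or of vehicle wells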
Settings: S. cerevisiae deletion strains, growth OD

Measured: normalized growth

O=C1CCC(N2C(=O)c3ccccc3C2=O)C(=O)N1 (stereo unspecified)
inactive: locus YAL013W, strain DEP1, stronger effect = lower value 1.02 and 0.99 | locus YAL021C, strain ccr4, stronger effect = lower value 0.999 | locus YAL026C, strain drs2, stronger effect = lower value 1.01 | locus YAL030W, strain snc1, stronger effect = lower value 1.01 | locus YAL040C, strain CLN3, stronger effect = lower value 1.01 | locus YBL061C, strain skt5, stronger effect = lower value 1.02 | locus YBR009C, strain hhf1, stronger effect = lower value 1.03 | locus YBR021W, strain FUR4, stronger effect = lower value 0.995 | locus YBR023C, strain chs3, stronger effect = lower value 1.03 | locus YBR171W, strain sec66, stronger effect = lower value 1.02 | locus YBR229C, strain ROT2, stronger effect = lower value 1.01 | locus YBR231C, strain swc5, stronger effect = lower value 1.01 | locus YBR279W, strain paf1, stronger effect = lower value 1.03 | locus YCL011C, strain gbp2, stronger effect = lower value 1.03 | locus YCL016C, strain dcc1, stronger effect = lower value 1.03 | locus YCL029C, strain bik1, stronger effect = lower value 0.989 | locus YCL061C, strain MRC1 (second series), stronger effect = lower value 1 | locus YCL061C, strain MRC1, stronger effect = lower value 1.01 | locus YCL069W, strain vba3, stronger effect = lower value 1.02 | locus YCR088W, strain abp1, stronger effect = lower value 1.01 | locus YDL005C, strain med2, stronger effect = lower value 1.01 | locus YDL035C, strain GPR1, stronger effect = lower value 1.02 | locus YDL040C, strain nat1, stronger effect = lower value 1.02 | locus YDL074C, strain BRE1, stronger effect = lower value 1.01 | locus YDL101C, strain DUN1, stronger effect = lower value 1.02 | locus YDL134C, strain PPH21, stronger effect = lower value 1.01 | locus YDL185W, strain tfp1, stronger effect = lower value 0.99 | locus YDL192W, strain arf1, stronger effect = lower value 0.992 | locus YDR001C, strain nth1, stronger effect = lower value 1.02 | locus YDR069C, strain doa4, stronger effect = lower value 1.02 | locus YDR101C, strain arx1, stronger effect = lower value 0.971 | locus YDR137W, strain rgp1, stronger effect = lower value 1.01 | locus YDR150W, strain NUM1, stronger effect = lower value 1.01 | locus YDR159W, strain sac3, stronger effect = lower value 0.974 | locus YDR162C, strain NBP2, stronger effect = lower value 1.04 | locus YDR195W, strain ref2 0.977 | locus YDR297W, strain sur2, stronger effect = lower value 1.01 | locus YDR318W, strain mcm21, stronger effect = lower value 0.977 | locus YDR334W, strain swr1, stronger effect = lower value 1.02 | locus YDR335W, strain msn5, stronger effect = lower value 1.02 | locus YDR363W, strain ESC2, stronger effect = lower value 1 | locus YDR388W, stronger effect = lower value 0.991 | locus YDR392W, strain spt3, stronger effect = lower value 0.958 | locus YDR502C, strain sam2, stronger effect = lower value 0.981 | locus YEL003W, strain gim4, stronger effect = lower value 1.02 | locus YEL037C, strain rad23, stronger effect = lower value 1.02 | locus YEL061C, strain CIN8 (second series), stronger effect = lower value 1.02 | locus YEL061C, strain CIN8, stronger effect = lower value 1.01 | locus YER002W, strain NOP16, stronger effect = lower value 1.01 | locus YER015W, strain faa2, stronger effect = lower value 1.02 | locus YER016W, strain bim1, stronger effect = lower value 1 | locus YER110C, stronger effect = lower value 0.99 | locus YER111C, strain swi4, stronger effect = lower value 1.02 | locus YER155C, strain BEM2 (second series), stronger effect = lower value 0.998 | locus YER155C, strain BEM2, stronger effect = lower value 1 | locus YER167W, strain BCK2, stronger effect = lower value 1.01 | locus YFR010W, strain ubp6, stronger effect = lower value 1.02 | locus YGL078C, strain dbp3, stronger effect = lower value 0.997 | locus YGL086W, strain mad1, stronger effect = lower value 0.985 | locus YGL167C, strain pmr1, stronger effect = lower value 1.02 | locus YGL173C, strain kem1, stronger effect = lower value 1.01 | locus YGL227W, strain vid30, stronger effect = lower value 1.02 | locus YGL240W, strain doc1, stronger effect = lower value 0.986 | locus YGL248W, strain PDE1, stronger effect = lower value 1.01 | locus YGL253W, strain hxk2, stronger effect = lower value 1.01 | locus YGR078C, strain PAC10, stronger effect = lower value 1.02 | locus YGR135W, strain pre9, stronger effect = lower value 0.988 | locus YGR229C, strain SMI1, stronger effect = lower value 1.04 | locus YGR252W, strain gcn5, stronger effect = lower value 0.969 | locus YHR013C, strain ard1, stronger effect = lower value 1.04 | locus YHR027C, strain rpn1, stronger effect = lower value 1.01 | locus YHR030C, strain SLT2, stronger effect = lower value 1 and 0.974 | locus YHR079C, strain IRE1 (second series), stronger effect = lower value 0.981 | locus YHR079C, strain IRE1, stronger effect = lower value 0.971 | locus YHR094C, strain hxt1, stronger effect = lower value 0.994 | locus YHR129C, strain ARP1, stronger effect = lower value 1 | locus YHR142W, strain chs7, stronger effect = lower value 1.04 | locus YHR200W, strain rpn10, stronger effect = lower value 0.986 | locus YIL066C, strain RNR3, stronger effect = lower value 1.01 | locus YIL073C, strain SPO22, stronger effect = lower value 1.01 | locus YIL125W, strain kgd1, stronger effect = lower value 0.997 | locus YIR030C, strain dcg1, stronger effect = lower value 0.994 | locus YJL092W, strain hpr5, stronger effect = lower value 1.02 | locus YJL095W, strain BCK1 (second series), stronger effect = lower value 1.02 | locus YJL095W, strain BCK1, stronger effect = lower value 1.01 and 0.98 | locus YJL115W, strain asf1, stronger effect = lower value 1.01 | locus YJL129C, strain trk1, stronger effect = lower value 1.03 | locus YJL134W, strain LCB3, stronger effect = lower value 1.01 | locus YJL154C, strain vps35, stronger effect = lower value 1.01 | locus YJL164C, strain tpk1, stronger effect = lower value 1.03 | locus YJL166W, strain qcr8, stronger effect = lower value 1.03 | locus YJL168C, strain set2, stronger effect = lower value 0.991 | locus YJL187C, strain SWE1 (second series), stronger effect = lower value 1.01 | locus YJL187C, strain SWE1, stronger effect = lower value 1.01 | locus YJR043C, strain POL32, stronger effect = lower value 0.979 | locus YJR066W, strain TOR1, stronger effect = lower value 0.951
